Our source for the Percent Effect values is ChEMBL document CHEMBL3988442, “University of Dundee, Small-Polar-MMV Screening Library” (2021).

Molecules are shown by their SMILES.

One test deals with Sialic acid-binding Ig-like lectin 9 (Homo sapiens) (UniProt Q9Y336). Kind of test: Hs-Siglec9 ALPHAscreen SOP 20170721. The arrangement: scale not given: direction of the effect not stated beside the values. The note with it: 10 µM. On the technique in general: Alpha assays give light when donor and acceptor beads are brought close together.
Sequence of Sialic acid-binding Ig-like lectin 9 (Homo sapiens) (Q9Y336 whole entry): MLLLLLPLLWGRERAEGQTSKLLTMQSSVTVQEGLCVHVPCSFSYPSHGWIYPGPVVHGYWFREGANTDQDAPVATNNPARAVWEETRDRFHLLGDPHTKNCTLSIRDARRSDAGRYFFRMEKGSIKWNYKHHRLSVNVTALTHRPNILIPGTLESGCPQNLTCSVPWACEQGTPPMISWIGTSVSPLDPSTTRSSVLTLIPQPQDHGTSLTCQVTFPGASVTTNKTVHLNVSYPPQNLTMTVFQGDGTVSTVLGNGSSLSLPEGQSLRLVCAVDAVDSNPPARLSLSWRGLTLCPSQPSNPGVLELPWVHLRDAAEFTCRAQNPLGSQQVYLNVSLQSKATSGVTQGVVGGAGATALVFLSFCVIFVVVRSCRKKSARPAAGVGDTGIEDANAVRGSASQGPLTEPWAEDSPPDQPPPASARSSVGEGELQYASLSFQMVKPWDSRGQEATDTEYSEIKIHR
In the case of `CC(C)(C)c1n[nH]c(C2CN(C(=O)c3cc(Cl)c[nH]3)CCO2)n1` (stereo not given), the Percent Effect came out at 10.4%.

Consider `Cc1nn(CC(C)C)c(N(C)C)c1CNCc1cc2ccccc2[nH]1`, for which the Percent Effect turned out to be 5.12%.

Take `Cc1ccc(CN2C[C@@H]3COC[C@H](NS(C)(=O)=O)[C@@H]3C2)o1`: the Percent Effect is -1.89%.

For `CC(=O)Nc1nc(C2CCN(C(C)=O)CC2)cs1`, the Percent Effect was -0.593%.

Regarding `COCC(=O)N1Cc2cn(C)nc2C(COc2cccnc2)C1` (stereo not given), the Percent Effect is -9.95%.

As for `O=C(COCc1nc(-c2ccncc2)no1)N1CCCC1`, the Percent Effect came out at 6.86%.

On to `CCOC(=O)c1sc(NC(=O)CN(C)S(C)(=O)=O)c(C#N)c1C`, for which the Percent Effect was -2.4%.

In the case of `Cc1ccc([C@]2(O)CC[C@H]3CN(Cc4cc(C)c(O)c(C)c4)C[C@H]32)nc1`, the Percent Effect is 8.26%.

Turning to `O=C(C1=CCCC1)N1CCO[C@H]2[C@@H](OCC3CC3)CC[C@@H]21`, the Percent Effect is -6.26%.

As to `Cc1nc(C)n(CC2CCCN2CC(=O)NCc2ccco2)n1` (stereo not given), the Percent Effect is 4.18%.

`CCOC(=O)NC(C(=O)NCc1ccc(N2CCCCC2)nc1)C(C)C` (stereo not given): the Percent Effect is -4.82%.

Consider `Cc1cc(NC(=O)c2nc(N3CCCC3)ncc2Cl)nc(C(C)C)n1`, for which the Percent Effect was -2.54%.

For the compound `CC(C)c1nc(C(=O)N2CCOCC2CC(=O)c2ccco2)c[nH]1` (stereo not given), the Percent Effect came out at 2.67%.

Take `OC1CCN(Cc2c(C3CCCNC3)[nH]c3ncccc23)CC1` (stereo not given): the Percent Effect turned out to be 5.12%.

As for `CS(=O)(=O)CCC(=O)Nc1cnn(-c2ccccc2Cl)c1`, the Percent Effect came out at 12.3%.

For the compound `CC(C)CN1CCN(Cc2nc3ccccc3[nH]2)[C@H]2CS(=O)(=O)C[C@H]21`, the Percent Effect is -1.7%.

For `O=C(Cn1cnc(NC(=O)CC2CCCC2)n1)NCc1ccccc1`, the Percent Effect was found to be 8.52%.

For `CN(Cc1ccco1)C(=O)[C@H]1CSCN1C(=O)OC(C)(C)C`, the Percent Effect stood at 13.2%.

Regarding `O=C1CN(Cc2nnc(-c3ccccc3Br)o2)CCN1`, the Percent Effect is -0.91%.

Take `CC(C)c1nnc2n1CCN(C(=O)CN1CCc3sccc3C1)C2`: the Percent Effect was -4%.

`Cn1nccc1C1CCN(Cc2csc(-c3ncccn3)n2)CC1`: the Percent Effect amounted to 6.8%.

With `COCc1cnc2n1CCN(Cc1cccnc1)C2C` (stereo not given), the Percent Effect was 6.43%.

Regarding `Cc1ccccc1CS(=O)(=O)CC(=O)NC1CCCCNC1=O` (stereo not given), the Percent Effect is 11%.

As to `O=C(Nc1cccc(OCc2cccc(F)c2)c1)C1COCCO1` (stereo not given), the Percent Effect turned out to be 1.36%.

Turning to `Cn1cnnc1C1CCCN(C(=O)NCc2cc[nH]n2)C1` (stereo not given), the Percent Effect is -7.02%.

For `CS(=O)(=O)NC1CCc2c(ccc(=O)n2CC2CC2)C1` (stereo not given), the Percent Effect amounted to 2.38%.

For `COc1ccc(Cl)cc1NCC(=O)NCCc1ccccn1`, the Percent Effect turned out to be 3.7%.

In the case of `CC(C)n1ccnc1CN1CCCN(C(=O)COC2CCCC2)CC1`, the Percent Effect was found to be 4.27%.

For the compound `COc1cc(C(=O)N(C2CC2)C2CC(=O)NC2=O)ccc1C` (stereo not given), the Percent Effect was found to be 4.45%.

As to `O=C(Nc1ccnc(OC2CCOC2)c1)C1CCC1` (stereo not given), the Percent Effect is 4.31%.

For the compound `Cc1ncccc1Oc1nccnc1C1CCN(C(C)C)CC1`, the Percent Effect amounted to 5.77%.

In the case of `Cc1cnn(CC2CCCN2C(=O)c2cn(-c3ccccc3)nc2C)c1` (stereo not given), the Percent Effect came out at 13.6%.

For the compound `O=C(Cc1ccccn1)N1CCN(C(=O)c2cccc3[nH]ncc23)CC1`, the Percent Effect is -3.99%.

Consider `Cc1nc2n(n1)CC(NCc1cc(Cl)c3c(c1)OCCCO3)CC2` (stereo not given), for which the Percent Effect was 11.4%.

With `Cn1cnc2c1CCN(Cc1nc(Cc3ccccc3)no1)C2`, the Percent Effect is -0.869%.

For `Cc1cnc(CN2CCOC(Cn3nc(C)nc3C)C2)cn1` (stereo not given), the Percent Effect was determined as 2.13%.

For the compound `CCN1CCC(c2nc3ccc(NC(C)C)cn3n2)CC1`, the Percent Effect was -3.17%.

Take `NC(=O)N1CCC2(CCN(Cc3cccc(F)c3)CC2)CC1`: the Percent Effect amounted to 14.9%.

Take `O=C(N[C@@H]1CCNC[C@H]1O)c1ccc(F)c(Cl)c1`: the Percent Effect turned out to be 3.76%.

For the compound `Cc1cnn(CCCNC(=O)N2CCCCC(N3CCCC3)C2)c1` (stereo not given), the Percent Effect worked out at 7.49%.

The test system of the next test is Trypanosoma cruzi. The test can be described thus: Trypanosoma cruzi phosphomannomutase and mannose-1-phosphate guanylyltransferase assay. The arrangement: scale not given: direction of the effect not stated beside the values. Format: functional. To be noted: 10 µM.
`CC(C)(C)c1n[nH]c(C2CN(C(=O)c3cc(Cl)c[nH]3)CCO2)n1` (stereo not given): the Percent Effect was found to be 3.99%.

On to `Cc1nn(CC(C)C)c(N(C)C)c1CNCc1cc2ccccc2[nH]1`, for which the Percent Effect was -2.17%.

For `Cc1ccc(CN2C[C@@H]3COC[C@H](NS(C)(=O)=O)[C@@H]3C2)o1`, the Percent Effect was -4.05%.

For `CC(=O)Nc1nc(C2CCN(C(C)=O)CC2)cs1`, the Percent Effect was -4.33%.

With `COCC(=O)N1Cc2cn(C)nc2C(COc2cccnc2)C1` (stereo not given), the Percent Effect was -0.493%.

For the compound `O=C(COCc1nc(-c2ccncc2)no1)N1CCCC1`, the Percent Effect worked out at 4.42%.

As for `CCOC(=O)c1sc(NC(=O)CN(C)S(C)(=O)=O)c(C#N)c1C`, the Percent Effect was -1.87%.

In the case of `Cc1ccc([C@]2(O)CC[C@H]3CN(Cc4cc(C)c(O)c(C)c4)C[C@H]32)nc1`, the Percent Effect was -2.37%.

Regarding `O=C(C1=CCCC1)N1CCO[C@H]2[C@@H](OCC3CC3)CC[C@@H]21`, the Percent Effect is 2.51%.

For `Cc1nc(C)n(CC2CCCN2CC(=O)NCc2ccco2)n1` (stereo not given), the Percent Effect was found to be 0.979%.

Consider `CCOC(=O)NC(C(=O)NCc1ccc(N2CCCCC2)nc1)C(C)C` (stereo not given), for which the Percent Effect is -5.94%.

For `Cc1cc(NC(=O)c2nc(N3CCCC3)ncc2Cl)nc(C(C)C)n1`, the Percent Effect is -8.79%.

For the compound `CC(C)c1nc(C(=O)N2CCOCC2CC(=O)c2ccco2)c[nH]1` (stereo not given), the Percent Effect came out at 0.682%.

`OC1CCN(Cc2c(C3CCCNC3)[nH]c3ncccc23)CC1` (stereo not given): the Percent Effect was -5.93%.

Take `CS(=O)(=O)CCC(=O)Nc1cnn(-c2ccccc2Cl)c1`: the Percent Effect stood at 2.88%.

`CC(C)CN1CCN(Cc2nc3ccccc3[nH]2)[C@H]2CS(=O)(=O)C[C@H]21`: the Percent Effect is -6.35%.

For the compound `O=C(Cn1cnc(NC(=O)CC2CCCC2)n1)NCc1ccccc1`, the Percent Effect was 9.96%.

Regarding `CN(Cc1ccco1)C(=O)[C@H]1CSCN1C(=O)OC(C)(C)C`, the Percent Effect was 5.7%.

Take `O=C1CN(Cc2nnc(-c3ccccc3Br)o2)CCN1`: the Percent Effect was found to be 2.43%.

With `CC(C)c1nnc2n1CCN(C(=O)CN1CCc3sccc3C1)C2`, the Percent Effect came to 7.71%.

Turning to `Cn1nccc1C1CCN(Cc2csc(-c3ncccn3)n2)CC1`, the Percent Effect was found to be 6.96%.

Turning to `COCc1cnc2n1CCN(Cc1cccnc1)C2C` (stereo not given), the Percent Effect is 3.28%.

`Cc1ccccc1CS(=O)(=O)CC(=O)NC1CCCCNC1=O` (stereo not given): the Percent Effect was found to be 4.87%.

Consider `O=C(Nc1cccc(OCc2cccc(F)c2)c1)C1COCCO1` (stereo not given), for which the Percent Effect was -3.41%.

Take `Cn1cnnc1C1CCCN(C(=O)NCc2cc[nH]n2)C1` (stereo not given): the Percent Effect was determined as 4.01%.

On to `CS(=O)(=O)NC1CCc2c(ccc(=O)n2CC2CC2)C1` (stereo not given), for which the Percent Effect is -3.54%.

As to `COc1ccc(Cl)cc1NCC(=O)NCCc1ccccn1`, the Percent Effect was -7.64%.

As to `CC(C)n1ccnc1CN1CCCN(C(=O)COC2CCCC2)CC1`, the Percent Effect was -1.74%.

With `COc1cc(C(=O)N(C2CC2)C2CC(=O)NC2=O)ccc1C` (stereo not given), the Percent Effect was -7.84%.

As to `O=C(Nc1ccnc(OC2CCOC2)c1)C1CCC1` (stereo not given), the Percent Effect was -6.32%.

For `Cc1ncccc1Oc1nccnc1C1CCN(C(C)C)CC1`, the Percent Effect was 0.593%.

Regarding `Cc1cnn(CC2CCCN2C(=O)c2cn(-c3ccccc3)nc2C)c1` (stereo not given), the Percent Effect was determined as 1.6%.

As for `O=C(Cc1ccccn1)N1CCN(C(=O)c2cccc3[nH]ncc23)CC1`, the Percent Effect was -0.103%.

With `Cc1nc2n(n1)CC(NCc1cc(Cl)c3c(c1)OCCCO3)CC2` (stereo not given), the Percent Effect was found to be 5.51%.

As to `Cn1cnc2c1CCN(Cc1nc(Cc3ccccc3)no1)C2`, the Percent Effect amounted to 3.27%.

As to `Cc1cnc(CN2CCOC(Cn3nc(C)nc3C)C2)cn1` (stereo not given), the Percent Effect was 4.82%.

As to `CCN1CCC(c2nc3ccc(NC(C)C)cn3n2)CC1`, the Percent Effect was determined as 7.62%.

In the case of `NC(=O)N1CCC2(CCN(Cc3cccc(F)c3)CC2)CC1`, the Percent Effect is 1.67%.

In the case of `O=C(N[C@@H]1CCNC[C@H]1O)c1ccc(F)c(Cl)c1`, the Percent Effect was -3.09%.

On to `Cc1cnn(CCCNC(=O)N2CCCCC(N3CCCC3)C2)c1` (stereo not given), for which the Percent Effect came to 3.19%.
